Measured potencies and affinities stand elsewhere. Calls of active or inactive are those of the source.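 The calls were made as follows: active = a dose-response curve fit returns a half-maximal inhibitory concentration, extrapolated values included; inactive = the fit returns no such concentration.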
Target: HMG-CoA reductase [Enterococcus faecalis] (UniProt Q9FD70)
Assay: class II HMG-CoA reductase inhibition potency – biochemical, Enterococcus faecalis, confirmation (AID 1233);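 also: 0% = full reaction carrier wells and 100% = background wells lacking mevalonate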
Settings: purified E. faecalis HMGR, NADPH absorbance 340 nm kinetics; series mostly up to 100 µM; inhibition: at the top concentration

inhibition, inactive:
Cc1cc(Cl)ccc1Oc1nccc(N(C)C)c1C#N -1.84%, CC1(C)CC(CCC(=O)Nc2ccccc2Cl)C(=O)O1 (stereo not drawn) -2.88%, COc1ccc(OC)c(-n2nnnc2SCC(=O)Nc2ccccc2N2CCOCC2)c1 -5.58%, S=C1NCCc2ccc(Cl)cc2C1c1ccccc1 (stereo not drawn) -3.66%, O=C(Nc1ccccc1)N1C2CCC1CC(O)(c1cccnc1)C2 (stereo not drawn) -2.14%, Cc1[nH][nH]c(=O)c1C(c1c(C)[nH][nH]c1=O)c1cn(Cc2ccc(F)cc2)c2ccccc12 8.42%, O=C(Nc1ccccc1)C(Cc1ccccc1)NC(=O)C12CC3CC(CC(C3)C1)C2 (stereo not drawn) -2.25%, O=C(COC(=O)c1ccc[nH]c1=O)NC1CCCCCC1 -0.24%, Cc1ccc(NC(=O)CCc2ccc(S(=O)(=O)N3CCOCC3)cc2)c(C)c1 -6.25%, Cc1cnc(NC(=O)c2cc3ccccc3o2)s1 -5.9%, Cc1cccc(-n2nc(C)cc2N)c1 -1.66%, Cn1c(SCC(=O)c2ccc(F)cc2)nnc1-c1cccnc1 -1.32%, C#CCn1c(-c2cccs2)nc2ccccc21 -5.36%, CCCCn1c(=O)c2ccccc2c2ccccc2c1=O -3.5%, O=C(CCCN1C(=O)/C(=C\c2cccs2)SC1=S)Nc1ccccn1 -5.05%, O=C(N/N=C/c1cc(Br)cc(Br)c1O)c1cccc(N2CCCC2=O)c1 -8.18%, Cc1cc(=O)[nH]c(N/N=C/c2ccc(N(C)C)cc2)n1 -14.6%, COc1ccc(-n2c(SCC(N)=O)nc3sc4c(c3c2=O)CCN(C)C4)cc1 1.62%, COc1ccccc1N1CCN(CC(=O)c2c(N)n(C)c(=O)n(C)c2=O)CC1 -3.15%, COc1ccc(N=C2C(=O)Nc3ccccc32)cc1 -0.06%, CCOc1cc(S(=O)(=O)N(CC)CC)c(OCC)cc1-n1cnnn1 -0.8%, CCCc1nc(NCc2ccccn2)c2nnn(Cc3ccccc3F)c2n1 -4.22%, O=[N+]([O-])/C(=C\Nc1ccccc1Cl)S(=O)(=O)c1ccccc1 -3.66%, COc1ccc(C2C(C(C)=O)=C(Nc3ccccc3)CC(C)(O)C2C(C)=O)cc1OC (stereo not drawn) -6.21%, CCCCCCCCNC(=S)NCCN1CCCCC1 -6.35%, CCOc1ccccc1C(=O)NC1CCN(Cc2nnnn2C2CCCC2)CC1 -1.25%, O=C(NCC(=O)N(Cc1cccs1)C(C(=O)NC1CCCC1)c1ccncc1)c1ccco1 (stereo not drawn) -4.43%, CCCn1c(C(O)c2ccc(OC)cc2)nc2ccccc21 (stereo not drawn) 2.18%, O=C(CC1SCCNC1=O)Nc1ccc(F)c(Cl)c1 (stereo not drawn) -8.26%, COc1cc(Cn2c(=O)oc3ccc(C)cc32)ccc1OC(C)C -4.35%, CSc1ccc(C2CC(=O)Nc3nc(SC)[nH]c(=O)c32)cc1 (stereo not drawn) -0.1%, CCc1ccc(NC(=O)CN(c2cccc(C)c2)S(C)(=O)=O)cc1 -1.92%, COc1cccc(NC(=O)c2cc(-c3ccncc3)nc3c(C)cc(C)cc23)c1 -5.32%, CN(C)S(=O)(=O)N1CCN(S(=O)(=O)N2CCOCC2)CC1 -0.28%, CCN(CC)Cc1c(C(=O)N2CCc3ccccc3C2)nc2ccc(Cl)cn12 -7.8%, COC(=O)CSc1ncc(C#N)c(N)n1 -9%, CCOC(=O)/C(C#N)=C/c1ccc(SC)cc1 -12.1%, CCOC(=O)c1c(NC(=O)CSc2nnc(C)s2)sc2c1CCC(CC)C2 (stereo not drawn) -5.44%
